Records with an inconclusive call do not appear. Calls of active or inactive are those of the source. The call rests on the fitted dose curve; in most records, active means well fitted activation curve with a large enough effect in the main read-out, with a control signal flat (not every such curve was filed as active); inconclusive means small, poorly fitted or top-dose-only effect, or effect the other way, or a change in a side signal; inactive means flat fitted curve, though single readings scatter.

In this experiment the target is 3',5'-cyclic-AMP phosphodiesterase 4B (Homo sapiens) (UniProt Q07343). In words: qHTS Assay for Inhibitors of PDE-IV (AID 607). As to conditions: HEK293 ACTOne CNG channel cells, membrane potential fluorescence; series mostly up to 22.9 µM. The text has this: NIH Chemical Genomics Center [NCGC]
3',5'-cyclic-AMP phosphodiesterase 4B (Homo sapiens), sequence (Q07343 whole entry, looked up): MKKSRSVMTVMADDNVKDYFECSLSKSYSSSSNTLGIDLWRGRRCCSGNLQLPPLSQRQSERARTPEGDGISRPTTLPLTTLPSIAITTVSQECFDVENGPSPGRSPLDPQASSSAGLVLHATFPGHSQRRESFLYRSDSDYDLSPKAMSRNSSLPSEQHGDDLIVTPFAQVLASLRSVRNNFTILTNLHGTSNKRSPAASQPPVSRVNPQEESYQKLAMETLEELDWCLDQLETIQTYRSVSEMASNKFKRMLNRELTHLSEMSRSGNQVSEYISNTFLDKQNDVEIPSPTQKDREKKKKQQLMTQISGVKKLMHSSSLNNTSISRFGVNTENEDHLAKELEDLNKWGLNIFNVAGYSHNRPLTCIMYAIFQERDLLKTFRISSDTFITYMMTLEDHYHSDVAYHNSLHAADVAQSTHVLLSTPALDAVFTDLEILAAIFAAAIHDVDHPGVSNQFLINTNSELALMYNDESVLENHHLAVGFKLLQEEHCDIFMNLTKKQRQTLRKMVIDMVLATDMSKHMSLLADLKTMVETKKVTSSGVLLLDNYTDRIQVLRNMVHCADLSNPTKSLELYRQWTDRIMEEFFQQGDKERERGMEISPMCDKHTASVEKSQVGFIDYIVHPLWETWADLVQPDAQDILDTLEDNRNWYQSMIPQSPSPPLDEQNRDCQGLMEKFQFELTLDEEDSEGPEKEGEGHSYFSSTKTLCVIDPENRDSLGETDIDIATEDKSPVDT
NIH Molecular Libraries Screening Centers Network [MLSCN]
The cyclic nucleotide phosphodiesterases (PDEs) are proteins that catalyze hydrolysis of 3', 5'-cyclic nucleotides, such as cyclic adenosine monophosphate (cAMP) and cyclic guanosine monophosphate (cGMP), to their corresponding 5'-nucleotide monophosphates. These enzymes play an important role in controlling cellular concentrations of cyclic nucleotides and have a central role in a variety of intracellular signaling events. cAMP PDEs are emerging as a promising class of drug targets in asthma and cardiovascular disease therapeutic areas.
There are no commercially available cell-based screening assays for PDE inhibitors: currently biochemical assays are done using pure substrates (cAMP or cGMP) and purified recombinant PDE enzymes. As with other biochemical screens on intracellular targets, false positives and false negatives may result from issues involving cell membrane permeability, cellular metabolism, and the like.
Here we report the development of a cell-based screening assay for cAMP phosphodiesterase (PDE) inhibitors. The assay is based on the BD ACTOne# technology (BD Biosciences) which utilizes a modified cyclic nucleotide-gated channel (CNG) to monitor intracellular cAMP changes in live cells. The CNG channel is localized on the plasma membrane, and opens when the intracellular cAMP level increases, resulting in ion flux and cell membrane depolarization. The influx of cations through the CNG channel can be quantified using membrane potential (MP) dyes. We modified the BD ACTOne technology to allow the detection of PDE inhibitors, and performed an inhibitor screen for PDE-IV, which is expressed endogenously in HEK293 cells. We optimized this assay in homogeneous 1536-well plate assay format for high throughput screening.
NCGC Assay Protocol Summary:
The medium contained 10% FBS (Invitrogen), 2 mM L-glutamine, and 250 ug/ml G418 (Cellgro) and 1 ug/ml puromycin (Clontech). ACTOneTM parental cells (BD Biosciences) were maintained in the same medium without puromycin.
The activity of the CNG channel was measured by BD ACTOneTM membrane potential dye kit (BD Biosciences). Forskolin, a positive control for cAMP activation and RO 20-1724, a PDE inhibitor, were both purchased from Sigma and solublized in DMSO.
Sequence,Parameter,Value,Description
1,Reagent,3 uL,1000 cells/well 1536 TC treated Black plate
3,Compound,0.5 uL,Kalypsys dispense RO 20-1724 100 uM final [A]
4,Reagent,3 uL,BD membrane potential dye
6,Compound,23 nL,Final concentration was 0.7nM to 22.9uM
8,Detector,EX 535 / EM 590 [B],Envision
Footnotes: [A] The stock 2 mM RO 20-1724 PDE inhibitor was made in 10 % DMSO. Parental cell line received 10 uM forskolin + 100 uM RO. [B] Envsion settings: Bottom Excitation 535/20 nm top emission 590/20, gain of 150 and 5 flashes per well.
Keywords: PDE, PDE-IV, cytotoxicity, flourescence, MLSMR, MLSCN, NIH Roadmap, qHTS, NCGC
`CCCC/C=C/C(NC(=O)CCc1ccccc1)c1ccccc1` (stereo not given): the call was inactive.

As to `COC(=O)[C@@]1(Cc2ccc(OC)cc2)[C@H]2c3cc(C(=O)N(C)C)n(CCc4c[nH]c5ccc(O)cc45)c3C[C@H]2CN1C(=O)c1ccccc1`, the call was inactive.

As for `COC(=O)[C@@]1(Cc2ccccc2)[C@H]2c3cc(C(=O)N(C)C)n(Cc4nc5ccccc5[nH]4)c3C[C@H]2CN1C(=O)c1ccccc1`, the call was inactive.

Take `COC(=O)[C@@]1(Cc2ccc(OC)cc2)[C@H]2c3cc(C(=O)N4CCCC4)n(Cc4ccc(O)c(OC)c4)c3C[C@H]2CN1C(=O)c1ccccc1`: the compound was called inactive.

In the case of `COC(=O)[C@@]1(Cc2ccc(F)cc2)[C@H]2c3cc(C(=O)N4CCCC4)n(Cc4ccc(C(F)(F)F)nc4)c3C[C@H]2CN1C(=O)c1ccccc1`, the compound was called inactive.

For `COC(=O)[C@@]1(Cc2ccc(OC)cc2)[C@H]2c3cc(C(=O)N4CCCC4)n(Cc4ccsc4Br)c3C[C@H]2CN1C(=O)c1ccccc1`, the compound was classed as inactive.

As to `C[C@@H](C(=O)N[C@@H](CO)Cc1ccccc1)[C@@H]1C[C@@]1(C)[C@@H](NC(=O)OCc1ccccc1)c1ccccc1`, the compound was called inactive.

In the case of `COC(=O)[C@@]1(Cc2ccc(OC)cc2)[C@H]2c3cc(C(=O)N4CCCC4)n(Cc4ccc(C)o4)c3C[C@H]2CN1C(=O)c1ccccc1`, the compound was called inactive.

`COCCNC(=O)[C@H](C)[C@@H]1C[C@@]1(C)[C@@H](NC(=O)OCc1ccccc1)c1ccccc1`: the result was inactive.

`C[C@@H](C(=O)NCc1ccccc1)[C@H]1C[C@]1(C)[C@H](NC(=O)OCc1ccccc1)c1ccccc1`: the result was inactive.

Turning to `COC(=O)[C@@]1(Cc2ccc(OC)cc2)[C@H]2c3cc(C(=O)N(C)C)n(CCc4ccccn4)c3C[C@H]2CN1C(=O)c1ccccc1`, the result was inactive.

Turning to `COC(=O)[C@@]1(Cc2ccccc2)[C@H]2c3cc(C(=O)N4CCCC4)n(CCSCCO)c3C[C@H]2CN1C(=O)c1ccccc1`, the compound was classed as inactive.

Take `COC(=O)[C@@]1(Cc2ccc(OC)cc2)[C@H]2c3cc(C(=O)N4CCCC4)n(CCN4CNCC4=O)c3C[C@H]2CN1C(=O)c1ccccc1`: the result was inactive.

In the case of `COC(=O)[C@@]1(Cc2ccc(OC)cc2)[C@H]2c3cc(C(=O)N4CCCC4)n(CCc4c[nH]c5ccccc45)c3C[C@H]2CN1C(=O)c1ccccc1`, the outcome was inactive.

As for `COC(=O)C1(CC(C)C)C=C2C(=C(C)C(=O)C2C)CN1` (stereo not given), the compound was classed as inactive.

As for `C[C@@H](C(=O)Nc1ccc2ccccc2c1)[C@@H]1C[C@@]1(C)[C@@H](NS(=O)(=O)c1ccccc1)c1ccccc1`, the call was inactive.

On to `CCc1c2c(nc3ccc(OC)cc13)OC(C)C2` (stereo not given), for which the compound was called inactive.

With `O=C(NCc1cccc2ccccc12)[C@H]1C[C@@H]1[C@H](NP(=O)(c1ccccc1)c1ccccc1)c1ccccc1`, the outcome was inactive.

For `COC(=O)[C@@]1(Cc2ccc(OC)cc2)[C@H]2c3cc(C(=O)N(C)C)n(Cc4ccc(Cl)c(C(F)(F)F)c4)c3C[C@H]2CN1C(=O)c1ccccc1`, the outcome was inactive.

Consider `C[C@@H](C(=O)Nc1ccc2ccccc2c1)[C@H]1C[C@]1(C)[C@H](NS(=O)(=O)c1ccccc1)c1ccccc1`, for which the result was inactive.

`COC(=O)[C@H]1C[C@@H]1[C@H](NC(C)=O)c1ccccc1`: the compound was classed as inactive.

Turning to `COc1ccc(NC(=O)CCCCC#Cc2ccccc2)cc1`, the compound was called inactive.

As for `COC(=O)[C@@]1(Cc2ccc(F)cc2)[C@H]2c3cc(C(=O)N(C)C)n(CC4CC4)c3C[C@H]2CN1C(=O)c1ccccc1`, the call was inactive.

With `COC(=O)[C@@]1(Cc2ccccc2)[C@H]2c3cc(C(=O)N(C)C)n(Cc4ccc(O)c(OC)c4)c3C[C@H]2CN1C(=O)c1ccccc1`, the outcome was inactive.

Consider `COC(=O)[C@H]1[C@@H]2C[C@H]3c4[nH]c5ccccc5c4CCN3C[C@@H]2CC[C@@H]1O`, for which the compound was called inactive.

With `COC(=O)[C@@]1(Cc2ccc(OC)cc2)[C@H]2c3cc(C(=O)N(C)C)n(CCF)c3C[C@H]2CN1C(=O)c1ccccc1`, the outcome was inactive.

On to `COC(=O)[C@@]1(Cc2ccc(F)cc2)[C@H]2c3cc(C(=O)N(C)C)n(CCc4ccc(O)c(O)c4)c3C[C@H]2CN1C(=O)c1ccccc1`, for which the result was inactive.

`COC(=O)[C@@]1(Cc2ccc(F)cc2)[C@H]2c3cc(C(=O)N4CCCC4)n(CCc4ccccn4)c3C[C@H]2CN1C(=O)c1ccccc1`: the result was inactive.

In the case of `COC(=O)[C@@]1(Cc2ccc(OC)cc2)[C@H]2c3cc(C(=O)N4CCCC4)n(Cc4ccccn4)c3C[C@H]2CN1C(=O)c1ccccc1`, the result was inactive.

In the case of `CC(C)=C1C(=O)C(c2ccccc2)=C2CN3C(=O)N(CCc4ccccc4)C(=O)[C@]3(Cc3ccc(C(F)(F)F)cc3)[C@H]21`, the outcome was inactive.

With `C[C@@H](C(=O)NCc1ccccc1)[C@@H]1C[C@@]1(C)[C@@H](NC(=O)OCc1ccccc1)c1ccccc1`, the call was inactive.

Take `C=C(CC1([C@@H](NP(=O)(c2ccccc2)c2ccccc2)[C@H]2C[C@@H]2CCCC)CC1)c1ccccc1`: the compound was called inactive.

For the compound `COC(=O)[C@@H]1C[C@H]1[C@@H](NC(C)=O)c1ccccc1`, the compound was classed as inactive.

Take `COC(=O)[C@@]1(Cc2ccc(OC)cc2)[C@H]2c3cc(C(=O)N(C)C)n(Cc4nc5ccccc5[nH]4)c3C[C@H]2CN1C(=O)c1ccccc1`: the compound was called inactive.

As for `COC(=O)[C@@]1(Cc2ccc(OC)cc2)[C@H]2c3cc(C(=O)N(C)C)n(Cc4cc(C)n(C)n4)c3C[C@H]2CN1C(=O)c1ccccc1`, the call was inactive.

As for `C[C@@H](C(=O)NCC1CC1)[C@@H]1C[C@@]1(C)[C@@H](NC(=O)OCc1ccccc1)c1ccccc1`, the outcome was inactive.

As to `CC(=O)OCC1C2CC[C@H]3C(OCc4ccc(F)cc4C(F)(F)F)OC[C@]4(C)[C@H]3C2=C(CN4C(=O)OC(C)(C)C)[C@H](C)C1COC(C)=O` (stereo not given in full), the outcome was inactive.

Consider `COC(=O)[C@@]1(Cc2ccccc2)[C@H]2c3cc(C(=O)N(C)C)n(Cc4ccccc4)c3C[C@H]2CN1C(=O)c1ccccc1`, for which the call was inactive.

For the compound `COC(=O)[C@H]1C[C@@H]1[C@H](N)c1ccccc1`, the result was inactive.

`COC(=O)[C@@]1(Cc2ccc(F)cc2)[C@H]2c3cc(C(=O)N(C)C)n(CCO)c3C[C@H]2CN1C(=O)c1ccccc1`: the outcome was inactive.

Values taken from PubChem BioAssay (NCATS).
